Bioassay records: PubChem, National Center for Advancing Translational Sciences (NCATS)
In the library only some 1.4% were active in any assay of this set; here they are far more common.
RXFP1 agonist: RXFP1 (human) receptor agonism; Potency, µM (series often up to 57.5 µM), hits mostly activators; Q9HBX9; 0.3% of 370,000 active; AID 2676; HEK293T-RXFP1 cAMP TR-FRET, 30 min; response scale: percent of porcine relaxin response, buffer zero; further: nearly all actives have a fitted effect of over 60% in size
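HEK293T cells stably expressing RXFP1 were pretreated with the PDE4 inhibitor Ro 20174, exposed to compounds for 30 min at 37C, lysed, and cAMP was read by TR-FRET. Data normalized to buffer (basal) and 29 nM porcine relaxin (100%).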
hERG WT inh: inhibitors of human wildtype KCNH2 potassium channel; U2OS, BacMam KCNH2, thallium flux FluxOr; active compounds read low; Q12809; activity change, % at 1.84 µM; 0.37% of 340,000 active;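 active means maximum activity change below -70%; inconclusive means maximum activity change between -70% and -50%; inactive means maximum activity change above -50%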
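U2OS cells were transduced with wild-type KCNH2 virus (2.03 x 10^8 / mL) for 4 h at room temperature, then cultured overnight at 37 C. Thallium flux was read with FluxOr dye. Rate constants were normalized to DMSO controls.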
KCNH2 3.1 block: KCNH2 3.1 (human) potassium channel inhibition | U2OS KCNH2 3.1, thallium flux FluxOr; active compounds read low | AID 720553 | 0.95% of 340,000 active | activity change, % (tested at about 1.8 µM);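 active means maximum activity change below -70%; inconclusive means maximum activity change from -70% to -50%; inactive means maximum activity change above -50%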;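 further: thallium influx rate constant from kinetic fluorescence after stimulation buffer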
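Thallium flux via FluxOr fluorescence (Red40 quencher, 45 min loading) in U2OS cells virally expressing the KCNH2 3.1 isoform (1.77 x 10^8 /mL virus, overnight at 37 C). Rate constants from 2-min kinetic reads post-stimulation, normalised to positive and negative controls.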
RXFP1 antagonist: RXFP1 (human) relaxin receptor antagonism | HEK293-RXFP1, relaxin-stimulated cAMP HTRF, 30 min; active compounds read low | activity change, negative = inhibition, % at 57.5 µM | AID 1259400 | 0.59% of 350,000 active;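 active means activity change of -60% or lower, but not beyond a set lower limit; inconclusive means change between -60% and -40%, or beyond the set limit; inactive means change above -40%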
PTHR1 agonist: agonists of human PTHR1 parathyroid hormone receptor; 0.075% of 410,000 active; Q03431; HEK293 GP2 PTHR1 cells, GloSensor cAMP luminescence, 1 h; AID 743266; Potency, µM (highest dose often 115 µM), most hits filed as activators; further: nearly all actives have a fitted effect of over 55% in size
Target sequence (Q03431 whole entry, looked up): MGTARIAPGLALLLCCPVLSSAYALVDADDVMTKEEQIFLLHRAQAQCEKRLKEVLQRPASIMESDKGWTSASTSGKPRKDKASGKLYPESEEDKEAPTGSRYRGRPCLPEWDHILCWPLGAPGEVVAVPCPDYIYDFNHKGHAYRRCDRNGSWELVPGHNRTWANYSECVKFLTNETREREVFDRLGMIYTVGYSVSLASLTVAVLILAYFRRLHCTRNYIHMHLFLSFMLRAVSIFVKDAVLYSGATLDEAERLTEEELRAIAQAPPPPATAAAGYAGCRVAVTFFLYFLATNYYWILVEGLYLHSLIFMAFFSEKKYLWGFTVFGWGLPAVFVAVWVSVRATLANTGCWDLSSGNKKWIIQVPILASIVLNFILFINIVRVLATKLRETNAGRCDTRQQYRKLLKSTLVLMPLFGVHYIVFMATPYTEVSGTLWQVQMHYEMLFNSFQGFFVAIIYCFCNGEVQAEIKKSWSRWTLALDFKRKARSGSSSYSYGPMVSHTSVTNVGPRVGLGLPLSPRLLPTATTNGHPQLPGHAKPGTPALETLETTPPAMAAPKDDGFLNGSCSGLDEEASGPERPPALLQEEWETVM
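HEK-293-derived GP2 cells expressing PTHR1 and a GloSensor cAMP reporter, 3,000/well, plated overnight, given luciferin plus IBMX (each 0.5 mM as added) for 1 h at 37 °C, then compound for 1 h at 37 °C. Luminescence was read after 15 min at room temperature.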
GRP78 ERSR act: ER stress response induction in glioma; U87-MG GRP78 promoter luciferase reporter, 16 h; Potency, µM, actives largely listed as activators; 0.02% of 420,000 active; AID 602332; further: series mostly up to about 76 µM; nearly all actives have a fitted effect of over 35% in size
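ERSR induction read as luciferase luminescence (Bright-Glo, 10 min at room temperature) in stably transfected human U87-MG glioma cells exposed to compounds for 16 h, using GRP78 as sensor.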
Large screens that a line does not name were inactive. Unless noted, the call rests on the fitted dose curve; in most records, active means well fitted curve in the direction sought with a large enough effect; inconclusive means small, poorly fitted or top-dose-only effect, or another doubt; inactive means no such curve, though single readings can be large; an effect the other way counts as inactive or inconclusive.

CC(=O)c1cccc(NC(=O)C(C)OC(=O)Cc2c[nH]c3ccccc23)c1 (stereo unspecified)	none
CCOCCCNC(=O)c1ccc(-n2c(=S)[nH]c3ccccc3c2=O)cc1	RXFP1 antagonist -90
FC(F)(F)c1ccc(-c2noc(CN3CCCN(C4CCCCC4)CC3)n2)cc1	KCNH2 3.1 block -94
COc1cc(/C=C2\SC(=Nc3ccccc3)N(CCc3c[nH]c4ccccc34)C2=O)ccc1OC(C)C(=O)O (stereo unspecified)	none
O=C(O)CCCCCNC(=O)c1cccc(Br)c1	none
COc1ccc(CCn2c(=N)c(C(=O)NC3CCCC3)cc3c(=O)n4cccc(C)c4nc32)cc1	none
Cc1nn2c(=O)cc(CSCC(=O)Nc3ccccc3F)nc2s1	KCNH2 3.1 block -142
CC(=O)NC(c1ccc2ccccc2c1)c1ccc2cccnc2c1O (stereo unspecified)	RXFP1 antagonist -69.9
COc1cccc(C(=O)N2c3nc(-c4ccco4)nn3C3(CCCCC3)[C@@H]3CCCC[C@@H]32)c1	RXFP1 antagonist -65 (no result: hERG WT inh, KCNH2 3.1 block)
COc1ccccc1NC(=O)CSc1nnc(NC(=O)C2CC2)s1	none
COc1ccc(-c2cc3c(c4c2ccn4C)C2CCC3O2)cn1 (stereo unspecified)	none (no result: RXFP1 agonist, hERG WT inh, KCNH2 3.1 block, RXFP1 antagonist)
COc1ccccc1CC(NC(C)=O)C(=O)NC1CCN(C(=O)NCc2ccccc2)CC1 (stereo unspecified)	none
C=CCN1C(=O)/C(=C\C=C2\N(C)c3ccccc3C2(C)C)SC1=S	none
COc1cc2c(cc1OC)CN(C(=O)CN1CCN(S(=O)(=O)c3ccccc3Br)CC1)CC2	none
COc1ccccc1NC(=O)C(C)OC(=O)CSCC(=O)Nc1ccc(C)cc1C (stereo unspecified)	KCNH2 3.1 block -73.6
O=[N+]([O-])c1ccc(CN2CCCCCC2)cc1	none
CC(=O)/C=C1/C(=O)Nc2ccccc21	RXFP1 antagonist -73
Cc1cc(N2C(=O)C(O)=C(C(=O)c3cc4ccccc4o3)C2c2cccc(Br)c2)no1 (stereo unspecified)	RXFP1 agonist 15.8µM
Cc1[nH][nH]c(=O)c1C(c1ccc(Cl)cc1)c1c(C)[nH][nH]c1=O	RXFP1 antagonist -80
Cn1c(-c2ccc3c(c2)OCO3)cnc1N	KCNH2 3.1 block -75
CC1Cn2c(nnc2-c2ccc(F)cc2)S1 (stereo unspecified)	none
CC(=O)N1CCc2c(sc(NC(=O)C3CCN(S(=O)(=O)c4cccs4)CC3)c2C(N)=O)C1	RXFP1 antagonist -60
CCOC(=O)C1(CCOc2ccccc2)CCN(Cc2ccc(O)c(OCC)c2)CC1	hERG WT inh -118, KCNH2 3.1 block -102
COc1ccccc1CNc1nc(NCCOc2ccccc2Cl)c2sccc2n1	none (no result: RXFP1 agonist, hERG WT inh, KCNH2 3.1 block, RXFP1 antagonist)
COc1cccc(NC(=O)[C@@H]2CCCN2S(=O)(=O)c2cccc3cccnc23)c1	none (no result: RXFP1 antagonist)
COCCNC(=S)NN=C1CCC(c2ccccc2)CC1 (stereo unspecified)	none
Cc1ccc(CNC(=O)C2CCN(S(=O)(=O)c3c(C)noc3/C=C/N(C)C)CC2)cc1	RXFP1 antagonist -64
CC(C)(C)OC(=O)n1cccc1/C=C1\c2ccccc2C(=O)N1c1ccccc1	none (no result: RXFP1 agonist, RXFP1 antagonist)
COC(=O)c1ccc(OCC2c3cc(OC)c(OC)cc3CCN2C(=O)c2ccco2)cc1 (stereo unspecified)	KCNH2 3.1 block -173
CCOC(=O)C1=CN(Cc2cccc(F)c2)S(=O)(=O)NC1c1ccc(Br)cc1F (stereo unspecified)	none (no result: RXFP1 agonist, RXFP1 antagonist)
CCOc1cc(/C=N/Nc2cccc(C(=O)O)c2)ccc1OC(=O)c1ccccc1	RXFP1 antagonist -75.0
[N-]=[N+]=NC1c2ccccc2C(=O)N1Cc1ccccc1 (stereo unspecified)	none
Cc1cc(Sc2nnc(N)s2)c2ccccc2n1	KCNH2 3.1 block -78 (no result: RXFP1 antagonist)
COc1ccc(CC(=O)N/N=C(/C)CC(=O)N(C)c2ccccc2)cc1	KCNH2 3.1 block -92
